Reference: PubChem BioAssay
Activity calls are given as the source filed them. Unless noted, the rule behind the calls is not given here.

What was measured:
[1] = HepG2 liver cancer cell viability effects, profiling panel, resazurin fluorescence, 24 h, PK04 Diversity Set (AID 1172); settings: higher = more signal
[2] = basal S. cerevisiae growth modulation, no modifier, primary screen, OD600, strain BY4716, 24 h, basal condition (AID 1173); settings: OD600, 24 h, higher = more signal, called active from +8 up or from −8 down
[3] = MM1S myeloma cell viability, profiling panel, resazurin fluorescence, basal, 24 h, PK04 Diversity Set (AID 1174); settings: higher = more signal, called active from +8 up or from −8 down;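 note: MM1S multiple myeloma cell line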
[4] = molecular target: Dihydroorotate dehydrogenase (quinone), mitochondrial (Plasmodium falciparum (isolate 3D7)) (UniProt Q08210); test: PfDHODH enzyme inhibitors, primary screen, biochemical, C-terminal His tag, absorbance 600 nm (AID 1175); settings: DCIP absorbance 600 nm, higher = more signal, called active from +8 up or from −8 down;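 note: recombinant parasite enzyme with a five histidine tag at its C terminus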
Chain of Dihydroorotate dehydrogenase (quinone), mitochondrial (Plasmodium falciparum (isolate 3D7)) (Q08210 whole entry, looked up): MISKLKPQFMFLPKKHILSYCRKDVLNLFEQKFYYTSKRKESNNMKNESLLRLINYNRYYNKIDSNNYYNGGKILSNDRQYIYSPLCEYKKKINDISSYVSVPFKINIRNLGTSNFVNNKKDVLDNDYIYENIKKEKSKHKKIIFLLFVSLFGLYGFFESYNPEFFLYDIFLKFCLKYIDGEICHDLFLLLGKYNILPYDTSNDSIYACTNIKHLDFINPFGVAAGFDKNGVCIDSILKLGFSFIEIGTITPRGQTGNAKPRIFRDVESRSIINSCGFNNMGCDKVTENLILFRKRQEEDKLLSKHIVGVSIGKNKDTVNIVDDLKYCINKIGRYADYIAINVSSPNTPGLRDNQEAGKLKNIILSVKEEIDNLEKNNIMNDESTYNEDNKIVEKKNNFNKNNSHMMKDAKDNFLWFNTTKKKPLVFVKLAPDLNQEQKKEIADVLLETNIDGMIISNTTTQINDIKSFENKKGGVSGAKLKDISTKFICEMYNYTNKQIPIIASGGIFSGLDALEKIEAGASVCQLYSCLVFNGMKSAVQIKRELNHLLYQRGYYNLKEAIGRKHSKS

[5] = P. aeruginosa biofilm formation inhibitors, primary screen, strain PAO1, LB-PBS medium, absorbance 600 nm (AID 1176); settings: P. aeruginosa PAO1 growth/biofilm, A600, 12 h; higher = more signal
[6] = S. cerevisiae RM11-1a growth modifiers, primary screen, strain RM11-1a, OD600, basal, 24 h (AID 1177); settings: OD600, 24 h, higher = more signal, called active from +8 up or from −8 down;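 note: cultures grown under basal conditions with no added stressor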
[7] = E. coli acrAB mutant growth effects, primary screen, E. coli filamentation inducers, strain DRC39, OD650, 24 h (AID 1178); settings: higher = more signal, called active from +8 up or from −8 down;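 note: growth measured as culture turbidity by optical density at 650 nm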
[8] = E. coli acrAB mutant growth effects, primary screen, E. coli filamentation inducers, strain DRC39, OD650, 48 h (AID 1179);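 note: screen aims at cell division blockers that make cells filament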; settings: E. coli DRC39 delta-acrAB growth, higher = more signal, called active from +8 up or from −8 down
[9] = RPMI8226 myeloma cell viability, profiling panel, resazurin fluorescence, basal, 24 h, PK04 Diversity Set (AID 1180); settings: higher = more signal;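 note: RPMI8826 multiple myeloma cell line at 5000 cells per well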
[10] = molecular target: E3 ubiquitin-protein ligase XIAP (Homo sapiens) (UniProt P98170); test: XIAP binders, primary screen, biophysical, small-molecule microarray, fluorescence 635 nm (AID 1181); settings: small-molecule microarray binding, higher = more signal;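 note: score merges 667 nm emission and signal to noise over triplicate slides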
Chain of E3 ubiquitin-protein ligase XIAP (Homo sapiens) (P98170 whole entry, looked up): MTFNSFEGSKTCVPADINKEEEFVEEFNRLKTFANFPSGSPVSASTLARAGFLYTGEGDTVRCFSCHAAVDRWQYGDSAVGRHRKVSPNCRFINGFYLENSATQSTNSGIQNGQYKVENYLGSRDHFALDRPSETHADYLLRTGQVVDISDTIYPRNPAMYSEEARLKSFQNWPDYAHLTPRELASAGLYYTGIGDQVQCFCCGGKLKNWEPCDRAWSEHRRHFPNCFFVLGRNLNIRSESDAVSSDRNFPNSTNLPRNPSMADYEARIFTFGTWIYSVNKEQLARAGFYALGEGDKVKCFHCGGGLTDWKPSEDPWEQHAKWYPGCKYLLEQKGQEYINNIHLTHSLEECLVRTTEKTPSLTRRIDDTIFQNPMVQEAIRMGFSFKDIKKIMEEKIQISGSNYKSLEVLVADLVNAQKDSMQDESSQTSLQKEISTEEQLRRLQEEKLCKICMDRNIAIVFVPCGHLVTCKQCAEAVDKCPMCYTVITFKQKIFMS

[11] = tested on: XIP peptide (Xip251-270) binding; test: small-molecule binders of XIP peptide, primary screen, biochemical, small-molecule microarray, fluorescence 635/667 nm, 0.1 µg/mL protein (AID 1182); settings: fluorescent protein binding, 635 nm, higher = more signal, called active from +8 up or from −8 down
XIP peptide (Xip251-270) = test: small-molecule binders of XIP peptide, primary screen, biochemical, small-molecule microarray, fluorescence 635/667 nm, 0.5 µg/mL protein (AID 1183); settings: small-molecule microarray binding, fluorescence 635 nm; higher = more signal
[12] = Plasmodium falciparum growth inhibition, primary screen, strain 3D7, DAPI fluorescence, 100 nL (AID 1184);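 note: parasites grown inside human red blood cells in medium with human serum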; settings: P. falciparum 3D7 growth, 3 d, higher = more signal
[13] = molecular target: Homeobox protein Hox-A13 (Mus musculus) (UniProt Q62424); test: inhibitors of HoxA13-DNA binding, primary screen, biochemical, fluorescence polarization, labeled oligonucleotide (AID 1185); settings: 15 min, higher = more signal, called active from +8 up or from −8 down
Chain of Homeobox protein Hox-A13 (Mus musculus) (Q62424 whole entry, looked up): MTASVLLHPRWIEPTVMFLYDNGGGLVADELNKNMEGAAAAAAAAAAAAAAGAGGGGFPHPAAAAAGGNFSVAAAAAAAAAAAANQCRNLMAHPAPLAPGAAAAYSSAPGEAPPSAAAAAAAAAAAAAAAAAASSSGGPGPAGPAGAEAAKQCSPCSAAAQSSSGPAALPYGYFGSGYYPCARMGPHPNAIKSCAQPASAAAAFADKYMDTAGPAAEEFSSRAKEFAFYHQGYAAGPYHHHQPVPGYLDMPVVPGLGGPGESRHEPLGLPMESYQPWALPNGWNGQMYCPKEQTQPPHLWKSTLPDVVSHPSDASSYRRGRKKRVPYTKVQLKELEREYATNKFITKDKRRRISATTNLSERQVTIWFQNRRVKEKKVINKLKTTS

[14] = inhibitors of hydroxyurea-induced Chk1 phosphorylation, primary screen, imaging, HeLa, phospho-Chk1 antibody, percent positive cells (AID 1186); settings: hydroxyurea-induced phospho-Chk1 immunofluorescence imaging, higher = more signal
[15] = inhibitors of hydroxyurea-induced Chk1 phosphorylation, primary screen, imaging, HeLa, phospho-Chk1 nuclear intensity (AID 1187); settings: hydroxyurea-induced phospho-Chk1 immunofluorescence imaging, higher = more signal

Row | SMILES | z-score [1] | z-score [2] | z-score [3] | composite z-score [4] | z-score [5] | z-score [6] | z-score [7] | z-score [8] | z-score [9] | composite z-score [10] | composite z-score [11] | composite z-score (XIP peptide (Xip251-270)) | z-score [12] | z-score [13] | z-score [14] | z-score [15]
1 | COCCCNC(=O)[C@@]1(Cc2ccccc2N=[N+]=[N-])N=C(c2ccc(OCCCO)cc2)O[C@H]1c1ccccc1 | -0.0132 | -0.632 (inactive) | -0.681 (inactive) | 0.328 (inactive) | 0.441 (inactive) | -0.115 (inactive) | 0.987 (inactive) | -0.325 (inactive) | -0.647 | 0.234 | 0.226 (inactive) | 0.818 | -2.49 | -5.46 (inactive) | 0.0251 (inactive) | 0.285 (inactive)
2 | COC(=O)[C@@]1(Cc2ccc(OC)cc2)[C@H]2c3cc(C(=O)N(C)C)n(C[C@H](O)CO)c3C[C@H]2CN1C(=O)c1ccccc1 | -1.17 | 1.02 (inactive) | -2.31 (inactive) | -0.791 (inactive) | 2.01 (inactive) | 0.166 (inactive) | -1.46 (inactive) | -1.11 (inactive) | -1.95 | 0.441 | 0.309 (inactive) | -0.587 | -1.74 | -3.35 (inactive) | 0.708 (inactive) | 0.22 (inactive)
3 | CCCCC=C[C@@H](NC(=O)c1ccc(-c2ccccc2)cc1)c1ccccc1 | 0.272 | -0.447 (inactive) | -0.821 (inactive) | 0.34 (inactive) | 0.191 (inactive) | 0.491 (inactive) | -0.335 (inactive) | -0.0289 (inactive) | -1.75 | -0.0272 | -0.464 (inactive) | -0.102 | 0.067 | -3.89 (inactive) | -0.85 (inactive) | -1.37 (inactive)
4 | COC(=O)[C@@]1(Cc2ccc(F)cc2)[C@H]2c3cc(C(=O)N4CCCC4)n(CCN4CNCC4=O)c3C[C@H]2CN1C(=O)c1ccccc1 | 0.424 | 1.39 (inactive) | -0.758 (inactive) | -0.421 (inactive) | 0.976 (inactive) | 0.76 (inactive) | 0.264 (inactive) | -1.03 (inactive) | -0.628 | 0.253 | 0.207 (inactive) | 0.632 | -1.65 | -5.84 (inactive) | 0.191 (inactive) | 0.44 (inactive)
5 | Cc1ccc(S[C@]2(C(=O)NCC(F)(F)F)CC(=O)N(C3CCCCC3)[C@@H]2c2ccc(CO)cc2I)cc1 | 0.04 | 0.108 (inactive) | 0.384 (inactive) | 0.0443 (inactive) | 0.201 (inactive) | -0.531 (inactive) | -0.0243 (inactive) | -0.223 (inactive) | -0.128 | -0.12 | -0.0988 (inactive) | 0.735 | -0.142 | -3.45 (inactive) | 0.148 (inactive) | 0.594 (inactive)
6 | CC(C)(C)N1CC=CC23O[C@@H]4C=CCCOC(=O)C4[C@H]2C(=O)N(CCO)[C@@H]3C1=O (some centres undefined) | 0.388 | 0.0947 (inactive) | -0.512 (inactive) | 0.427 (inactive) | 0.345 (inactive) | 0.451 (inactive) | -1.02 (inactive) | -1.05 (inactive) | -1.13 | 0.072 | -0.692 (inactive) | -0.421 | -0.175 | -4.92 (inactive) | 0.0024 (inactive) | -0.528 (inactive)
7 | C[C@@H]1NC(=O)[C@@]23C(=O)N[C@@H](Cc4ccccc4)C2[C@H](C)[C@@]2(C)O[C@H]2C3/C=C/C/C=C\CNC(=O)[C@@H]2CCCN2C1=O (some centres undefined) | -0.289 | -0.963 (inactive) | -0.737 (inactive) | -0.972 (inactive) | 1.28 (inactive) | -0.142 (inactive) | -0.4 (inactive) | -0.188 (inactive) | -0.0461 | -0.102 | -0.85 (inactive) | -0.103 | 0.934 | -3.68 (inactive) | -0.0354 (inactive) | 0.186 (inactive)
8 | CN1C(=O)C2C=CC(C(O)c3cccc(O)c3)N(Nc3ccccc3)C2C1=O (centres undefined) | 0.0748 | 0.655 (inactive) | -0.462 (inactive) | 0.613 (inactive) | -0.159 (inactive) | 0.837 (inactive) | -1.32 (inactive) | -0.17 (inactive) | -2.48 | -0.0812 | -0.252 (inactive) | -0.0631 | 0.655 | -0.751 (inactive) | 0.0011 (inactive) | 0.118 (inactive)
9 | [N-]=[N+]=Nc1ccccc1[C@H]1OC(c2ccc(OCCCO)cc2)=N[C@@]1(Cc1ccccc1)C(=O)N1CCCCC1 | -1.16 | -0.722 (inactive) | -3.61 (inactive) | -0.827 (inactive) | 0.603 (inactive) | 1.97 (inactive) | 0.359 (inactive) | 0.617 (inactive) | -4.52 | 0.0197 | 0.391 (inactive) | 0.664 | -1.95 | -2.71 (inactive) | -0.549 (inactive) | -0.463 (inactive)
10 | O=C1OCCC/C=C\[C@H]2OC34C=CCN(CCN5CCOCC5)C(=O)[C@H]3N(CCCCCCO)C(=O)[C@@H]4C12 (some centres undefined) | 0.287 | -0.549 (inactive) | 0.828 (inactive) | -1.38 (inactive) | 0.0251 (inactive) | -1.06 (inactive) | 0.251 (inactive) | 0.547 (inactive) | 0.56 | 0.122 | 3.43 (inactive) | 0.299 | -0.282 | -6.22 (inactive) | -0.039 (inactive) | 0.587 (inactive)
11 | COc1ccc([Si](C)(C)[C@@H]2[C@@H](CC(=O)N(CCO)Cc3ccccc3)O[C@]3(C(=O)N(Cc4cccc(N5C(=O)c6cccc7cccc5c67)c4)c4ccccc43)[C@H]2C)cc1 | -0.47 | -0.304 (inactive) | -1.6 (inactive) | -1.29 (inactive) | 1.25 (inactive) | 0.323 (inactive) | 1.75 (inactive) | 1.51 (inactive) | -1.27 | -0.124 | -0.338 (inactive) | 0.604 | -2.52 | -0.625 (inactive) | -0.512 (inactive) | 0.0885 (inactive)
12 | CN(C)C(=O)C1N=C(c2ccc(OCCCO)cc2)N(c2ccccc2)O1 (centres undefined) | 0.244 | -1.29 (inactive) | 0.689 (inactive) | -1.01 (inactive) | -0.841 (inactive) | 0.353 (inactive) | 1.16 (inactive) | 1.56 (inactive) | 0.271 | -0.181 | 0.94 (inactive) | 0.62 | 0.639 | -1.46 (inactive) | -0.823 (inactive) | -0.846 (inactive)
13 | COC(=O)c1cn(C[C@@H](Cc2ccccc2)NC(=O)N[C@H](CO)CCc2oc(C(C)=O)c(C(=O)OC)c2C(=O)OC)nn1 | 0.0852 | -1.3 (inactive) | 0.438 (inactive) | 0.223 (inactive) | -0.227 (inactive) | -0.504 (inactive) | 1.3 (inactive) | 0.604 (inactive) | -0.181 | -0.02 | 0.224 (inactive) | 0.111 | -0.818 | -4.33 (inactive) | -0.406 (inactive) | -0.043 (inactive)
14 | COc1cc(CO)cc(I)c1O[C@H]1C=C(C(=O)NCCO)C[C@@H](NCc2ccc(F)cc2)[C@@H]1O | -0.205 | -3.76 (inactive) | -1.29 (inactive) | 0.969 (inactive) | 0.507 (inactive) | 0.0419 (inactive) | 0.988 (inactive) | 0.878 (inactive) | -0.512 | -0.101 | -0.35 (inactive) | 0.728 | -3.1 | -7.05 (inactive) | -0.926 (inactive) | -2.03 (inactive)
15 | [N-]=[N+]=NCc1ccccc1C[C@@]1(C(=O)N2CCCCC2)N=C(c2ccc(OCCCO)cc2)O[C@@H]1c1ccccc1 | -0.876 | -0.59 (inactive) | -5.49 (inactive) | 1.53 (inactive) | 0.137 (inactive) | 1.95 (inactive) | 0.297 (inactive) | 0.696 (inactive) | -4.9 | -0.279 | -0.194 (inactive) | 0.434 | -2.38 | -4.86 (inactive) | -0.219 (inactive) | -0.234 (inactive)
16 | CN(C)C(=O)[C@]1(CCS(=O)(=O)c2ccccc2)N=C(c2ccc(OCCCO)cc2)O[C@@H]1c1ccccc1N=[N+]=[N-] | -0.622 | -0.0799 (inactive) | -0.99 (inactive) | 1.05 (inactive) | 0.218 (inactive) | 0.386 (inactive) | 0.292 (inactive) | 0.393 (inactive) | -1.01 | 0.273 | 1.1 (inactive) | 0.821 | -2.34 | -3.11 (inactive) | -0.197 (inactive) | -0.447 (inactive)
17 | CC(C)(C)OC(=O)CC[C@@]1(C(=O)NCc2ccccc2)N=C(c2ccc(OCCCO)cc2)O[C@@H]1c1ccccc1N=[N+]=[N-] | -0.409 | 0.381 (inactive) | -1.36 (inactive) | 1.45 (inactive) | 1.2 (inactive) | 1.99 (inactive) | 2.98 (inactive) | 0.914 (inactive) | -0.362 | 0.23 | -0.208 (inactive) | 0.759 | -2.1 | -1.44 (inactive) | -0.347 (inactive) | 0.14 (inactive)
18 | C=C(/C(=C/C[C@H](OC(C)=O)c1cccc(OCCO)c1)c1cnc2ccccc2c1)C(C)C | -0.196 | 0.644 (inactive) | -0.0992 (inactive) | -5.52 (inactive) | -0.0099 (inactive) | 1.51 (inactive) | 0.636 (inactive) | 0.363 (inactive) | 0.573 | -0.0773 | -0.328 (inactive) | -0.179 | -1.28 | -4.29 (inactive) | -0.192 (inactive) | -0.139 (inactive)
19 | OCCCC1=CC(c2ccc(CN3CCCC3)cc2)N(Cc2sc3ccccc3c2Cl)CC1 (centres undefined) | -0.516 | -7.47 (inactive) | -0.846 (inactive) | 0.721 (inactive) | 0.367 (inactive) | 0.922 (inactive) | -0.365 (inactive) | -1.05 (inactive) | 0.234 | 0.0623 | 0.705 (inactive) | 0.797 | -3.1 | -1.38 (inactive) | -0.186 (inactive) | -0.276 (inactive)
